FBW7 act = FBW7 E3 ligase activators, primary screen, biochemical, AlphaScreen, human; AlphaScreen FBW7–phospho-cyclin E peptide binding, activator screen; normalized activity (activation), % at 26.1 µM; 650,000 tested, 0.13% active; AID 1259310, 2017; in the data active = normalized activity above about 1.9%;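 note: purified mutant Fbw7 with reduced substrate affinity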
TEAD-YAP block = TEAD-YAP interaction inhibition, primary screen, TEAD-YAP interaction inhibitor project, luminescence, HEK-TIYL cells; TEAD-Gal4/YAP UAS-luciferase luminescence; inhibition, % at 9.12 µM; 640,000 tested, 1.4% active; AID 1259422, 2018; in the data active = inhibition above about 32%;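 note: 0% = median of test compound wells and 100% = reference inhibitor wells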
GPR151 ag = activators of human GPR151, primary screen, cell-based, PathHunter beta-arrestin, luminescence | activation, % at 11.2 µM | 650,000 tested, 1% active | PathHunter beta-arrestin GPR151 cells | G-protein coupled receptor 151 (Homo sapiens), Q8TDV0; in the data active = activation above about 4.9%;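 note: 0% = median of compound wells and 100% = cells with positive control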
Target sequence (Q8TDV0 whole entry, looked up): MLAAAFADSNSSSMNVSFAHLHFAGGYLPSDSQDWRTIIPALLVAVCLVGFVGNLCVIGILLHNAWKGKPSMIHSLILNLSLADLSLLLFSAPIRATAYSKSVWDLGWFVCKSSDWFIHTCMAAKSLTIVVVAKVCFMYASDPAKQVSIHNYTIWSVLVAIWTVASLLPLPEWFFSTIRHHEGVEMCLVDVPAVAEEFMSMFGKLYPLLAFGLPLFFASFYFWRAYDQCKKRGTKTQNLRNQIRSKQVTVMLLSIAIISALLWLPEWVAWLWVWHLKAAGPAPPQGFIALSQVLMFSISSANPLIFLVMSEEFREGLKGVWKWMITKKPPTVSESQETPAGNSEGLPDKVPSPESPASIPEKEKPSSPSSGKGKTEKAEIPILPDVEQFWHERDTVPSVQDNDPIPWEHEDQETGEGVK
MITF primary = MITF inhibitors, primary screen, biochemical, AlphaScreen, human; AID 1259374, 2018; AlphaScreen MITF homodimerization, bead proximity signal; 650,000 tested, 0.91% active; inhibition, % at 2.6 µM; in the data active = inhibition above about 50%;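 note: 0% = vehicle wells with protein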
GPR151 confirm = GPR151 activators, triplicate retest, confirmation, cell-based, PathHunter beta-arrestin, luminescence; shares compounds with GPR151 ag; GPR151 PathHunter beta-arrestin cells, 90 min; % of EA-reagent control over plate median; activation, % at 11.2 µM; 6,700 tested, under 10 active; AID 1508609, 2020;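 active = mean percent activation across replicates above the confirmation screen cutoff of 4.91%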
GPR119 ag = GPR119 activators in beta-arrestin cells, counter-screen for GPR151 activator project, cell-based, PathHunter beta-arrestin, luminescence, triplicate; shares compounds with GPR151 ag; 90 min; 0 = compound-well median, 100 = enzyme-acceptor control; activation, % at 11.2 µM; 6,700 tested, 0.3% active; AID 1508611, 2020;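 active = mean percent activation in the counterscreen above 29.09%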;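 note: counterscreen on off-target GPR119 to flag nonselective hits from the GPR151 activator screen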
Starred values were filed as active, the others as inactive; · = no result given; ! = not active in a repeat. Rows were chosen to be rich in hits. Some 3.5% of all compounds tested hit in one or more screens of this group.

SMILES | FBW7 act | TEAD-YAP block | GPR151 ag | MITF primary | GPR151 confirm | GPR119 ag
NC(=S)N/N=C/c1cccc(/C=N/NC(N)=S)c1 | 0 | 2 | 0 | 9 | · | ·
CCOC(=O)CSCC(=O)N1N=C(c2cccs2)CC1c1cccc(OC)c1OC (stereo unspecified) | 0 | 5 | 6.6* | 3 | 0 | 8
Fc1ccc(C2Nc3ccc(Br)cc3C(c3ccccc3)O2)cc1 (stereo unspecified) | 0 | 0 | 2 | -6 | · | ·
S=C(Nc1ccc2c(c1)OCO2)Nc1ccc2c(c1)OCO2 | 0 | -18 | -1 | 2 | · | ·
NNC(=O)CNC(=O)c1ccc(Cl)cc1 | 0 | 7 | 1 | -3 | · | ·
CCOC(=O)C1=C(c2ccccc2)NC(SC)=C(C#N)C1c1cccnc1 (stereo unspecified) | 0 | 8 | 1 | 1 | · | ·
CC(=O)Nc1ccc(NC(=O)CSc2ncnc3c2cnn3-c2ccc(C)cc2C)cc1 | 0 | 10 | 5.2* | 3 | 0 | 8
CCN(CC)c1n[nH]c(-c2cccc(Cl)c2)n1 | 0 | -30 | 5.3* | 14 | -1 | -8
O=C(O)c1ccc(-c2nc3ccccc3s2)s1 | 0 | 10 | -11 | 14 | · | ·
CCCNC(=O)c1csc(-c2c(C)nn(C)c2C)n1 | 0 | -5 | 5.2* | 27 | 0 | 10
O=C(O)CCC(=O)N1N=C(c2c(-c3ccccc3)c3cc(Cl)ccc3[nH]c2=O)CC1c1ccc(F)cc1 (stereo unspecified) | 0 | -5 | 1 | -9 | · | ·
COc1cccc(-n2c(SCC(=O)Nc3nccs3)nnc2-c2cccnc2)c1 | 0 | -3 | -1 | 4 | · | ·
O=[N+]([O-])c1c(Cl)ccc2nsnc12 | 0 | -1 | 1 | 0 | · | ·
O=[N+]([O-])c1ccc(S(=O)(=O)N2CCN(Cc3ccccc3F)CC2)cc1 | 0 | -10 | -1 | 46 | · | ·
Cc1ccc(C)c(C(=O)Nc2nnc(CC(C)C)s2)c1 | 0 | 6 | -1 | 4 | · | ·
CC(CC(=O)N1CCN(c2ccc(F)cc2)CC1)c1ccccc1 (stereo unspecified) | 0 | 3 | 11* | 0 | 0 | 3
O=S(=O)(c1ccc(Cl)cc1)N1CCN(Cc2ccc(F)cc2)CC1 | 0 | -3 | 1 | 1 | · | ·
Nc1cccc(-c2nc(NCCCN3CCCC3=O)c3ncn(CCN4CCCC4=O)c3n2)c1 | 0 | 0 | 2 | 1 | · | ·
CCn1c(C)cc(C=C2C(=O)c3ccccc3C2=O)c1C | 0 | 66* | 8.2* | -4 | 0 | -26
CC(C)CCn1c(-c2ccccc2)nc2ccccc21 | 0 | 7 | 8.6* | -11 | 0 | 1
O=c1[nH]c2ncc(-c3cccc4ccccc34)nc2n1Cc1ccncc1 | 0 | -7 | 0 | -4 | · | ·
CS(=O)(=O)N1CCN(C(=S)NCc2ccc(F)cc2)CC1 | 0 | 4 | -1 | 6 | · | ·
CC(C)(C)c1nnc(N/N=C/c2ccc(O)cc2)[nH]c1=O | 0 | 14 | 2 | 3 | · | ·
COc1cccc(/C=C2\SC(N3CCCC3)=NC2=O)c1OC | 0 | 8 | 0 | 6 | · | ·
CC(=O)COc1cc2c(C)cc(=O)oc2cc1Cl | 0 | 7 | 5.6* | -9 | 2 | 12
SMILES | FBW7 act | TEAD-YAP block | GPR151 ag | MITF primary | GPR151 confirm | GPR119 ag
CCS(=O)(=O)N1CCN=C1SCc1ccccc1 | 0 | 5 | 5.6* | -7 | 1 | 10
CC(Oc1c(Cl)cccc1Cl)C1=NCCN1 (stereo unspecified) | 1 | 7 | 4.9*! | -1 | 0 | 2
COc1ccc(C2=N/C(=C/c3cccc(OC)c3OC)C(=O)O2)cc1Br | 0 | -2 | 5.0* | 8 | -1 | 1
CCC1(CCC(=O)NCC2(c3ccccc3)CCOCC2)CCC(=O)N1 (stereo unspecified) | 0 | -8 | 9.5* | -4 | 0 | -1
O=C(CSCc1ccc([N+](=O)[O-])cc1)N1CCN(c2cccc(Cl)c2)CC1 | 0 | -1 | 13* | 7 | 0 | -10
COc1cc(OC)c(OC)cc1CN1CCN(c2ccc(F)cc2)CC1 | 0 | 0 | 1 | 44 | · | ·
CSCC(=O)N1CCCC(C(=O)Nc2ccc(-c3cccc(F)c3)cc2)C1 (stereo unspecified) | 0 | -38 | 5.6* | -6 | 1 | 5
CN(C)c1ccc(/C=C/CN2CCCCCC2)cc1 | 0 | 5 | 4.9* | 30 | -1 | -1
O=S(=O)(NC1CCN(Cc2ccccc2)CC1)c1ccc(F)c(F)c1 | 1 | 8 | 7.1* | 14 | 1 | -3
Cc1nn(C)c(C)c1-c1nc(NCCCN2CCCC2=O)c2ncn(C3CCCCC3)c2n1 | 0 | -15 | 5.8* | -11 | -1 | -8
COc1ccc(CNC(=O)CSc2nnc(NC(=O)c3ccccc3Cl)s2)cc1 | 0 | -26 | 6.3* | -4 | 1 | -4
Oc1ccc(-c2cnn3c(NCc4ccc(F)cc4)ccnc23)cc1 | 0 | -26 | 6.5* | 6 | 1 | 2
Cc1ccc(-n2nc3c(c2NC(=O)c2cccc(F)c2)CS(=O)C3)c(C)c1 (stereo unspecified) | 0 | -10 | 5.9* | 0 | 2 | 2
Cc1cc(NC(=O)CN(C)CCOc2ccccc2)ccc1Br | 0 | 5 | 1 | 36 | · | ·
COCC(C)NC(=O)c1ccc(OC2CCN(Cc3ccccn3)CC2)cc1 (stereo unspecified) | 0 | 2 | 5.8* | -3 | 0 | -7
COc1ccc(C(=O)NC(=S)NCc2ccccc2)cc1 | 0 | -2 | 11* | 17 | 0 | -2
Cc1ccc(NCc2ccccc2O)cc1 | 0 | -28 | 1 | 12 | · | ·
O=C(Nc1ccc2c(c1)OCO2)c1csc(N2CCN(Cc3ccc4c(c3)OCO4)CC2)n1 | 0 | 4 | 6.4* | 0 | 1 | 6
COc1ccc(NC(=O)Nc2ccc(F)cc2F)c([N+](=O)[O-])c1 | 0 | -14 | 5.0* | -10 | 0 | 6
CC1=C(C(=O)OCCOc2ccccc2)C(c2cc3c(cc2[N+](=O)[O-])OCO3)C2=C(CC(c3ccc(Cl)cc3)CC2=O)N1 (stereo unspecified) | 0 | 4 | 1 | 13 | · | ·
O=C(Nc1ccc(F)cc1)c1ccc2c(=O)n(Cc3ccco3)c(=S)[nH]c2c1 | 0 | 2 | 1 | -5 | · | ·
COc1ccccc1CC(=O)c1ccc(O)c(CN2CCCCC2C)c1O (stereo unspecified) | 1 | 16 | 1 | 17 | · | ·

Source: PubChem BioAssay
